# Laboratory results reported in PubChem BioAssay AID485358 (National Center for Advancing Translational Sciences (NCATS), 2010).
# Hit rate of the full screen: of about 340,000 compounds, about 1,800 (0.53%) were called active. Shown is part of a subset that was picked to be rich in actives. Values without a mark were called inactive.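 The calls were made as follows: active = activation over 3 SD above normal in the single-dose calcium agonist read (cut at about 30% in these data); inactive = the rest.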
# Target: D(2) dopamine receptor (Homo sapiens) (UniProt P14416)
# Test: HTS Assay for Allosteric Agonists of the Human D2 Dopamine Receptor: Primary Screen for Agonists; also: 0% is about no effect
# Settings: HEK293 T-REx D2 cells, calcium flux agonist mode; at 2 µM; stronger effect = higher value
# Excerpt: NIH Chemical Genomics Center [NCGC] NIH Molecular Libraries Probe Centers Network [MLPCN] MLPCN Grant: NS064831-01 Assay Submitter (PI): David Sibley Dopamine receptors (DARs) are involved in the etiology and/or therapy of a number of neuropsychiatric and endocrine disorders. For instance, all receptor-based antiparkinsonian drugs work via stimulating the D2 DAR subtype whereas all FDA-approved antipsychotic agents are antagonists of this receptor. […] There are three different types of allosteric modulators that we are seeking, two of which will stimulate or augment receptor signaling, allosteric agonists and potentiators, while the third, allosteric antagonists, will attenuate receptor signaling. The present primary screening assay measures compound agonism by tracking calcium flux in a […], inducible Hek293 Trex D2 cell line.
# Freshly passaged cells are plated in 1536 well black, clear bottom plates at a density of 4000 cells/well in 3 ul of complete media containing 1x tetracycline inducer. After an overnight incubation at […] in 5% CO2, cells are loaded with 2 ul of the no wash Calcium Assay Kit (ABD Bioquest) and incubated at room temperature for 30 to 90 minutes. Agonist read: A 10 cycle (1 second/cycle) baseline measurement is taken and then the FDSS online 1536 pintool delivers 23 nl of compound library (as well as dopamine controls) to the plate. The plate is measured for kinetically at 1 cycle/sec for 180 seconds and is considered to be the agonist portion of the assay (eg, compounds which activate a positive calcium response during this portion are flagged as potential agonists). Following the 180 second read, 1 ul of either an EC20 (positive modulation assay) or EC80 (negative modulation assay) is delivered by an onboard pipette head. Measurements are taken kinetically for an additional 180 seconds.
# Sequence of D(2) dopamine receptor (Homo sapiens) (P14416 whole entry, looked up): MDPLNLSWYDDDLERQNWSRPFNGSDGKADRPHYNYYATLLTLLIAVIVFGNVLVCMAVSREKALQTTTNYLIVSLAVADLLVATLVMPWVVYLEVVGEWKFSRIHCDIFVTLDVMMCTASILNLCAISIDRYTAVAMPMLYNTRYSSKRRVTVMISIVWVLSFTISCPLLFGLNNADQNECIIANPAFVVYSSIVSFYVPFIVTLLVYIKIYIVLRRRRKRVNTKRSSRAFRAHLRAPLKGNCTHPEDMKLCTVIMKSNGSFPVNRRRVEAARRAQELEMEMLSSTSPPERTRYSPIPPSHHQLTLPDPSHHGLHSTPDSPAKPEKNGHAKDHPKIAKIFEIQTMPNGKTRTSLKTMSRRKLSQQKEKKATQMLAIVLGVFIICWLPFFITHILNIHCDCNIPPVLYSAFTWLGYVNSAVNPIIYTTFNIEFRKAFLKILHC
row,SMILES,activation
1,Cc1cccc(Cn2cccc(C(=O)Nc3ccc4c(c3)OCCO4)c2=O)c1,0.0946%
2,Fc1cccc(F)c1CN1CCN(Cc2c(F)cccc2F)CC1,1.26%
3,CC(C)c1ccc(O)c(CN2CCN(c3ccccc3)CC2)c1,-1.71%
4,COC(=O)C1=C(c2ccc3ccccc3c2)C[C@@H]2CC[C@H]1N2C(=O)NCCO,-0.422%
5,Oc1cc2c(cc1CN1CCN(c3ccccc3)CC1)OCO2,83.3% (active)
6,CCOC(=O)C1(CCc2ccccc2)CCN(Cc2ccco2)CC1,0.433%
7,CCOC(=O)C1(Cc2ccc(Cl)cc2)CCN(C(C)CCn2cccn2)CC1 (stereo not given),72.7% (active)
8,COc1ccc(CN2CCN(c3ccccc3F)CC2)c(OC)c1,71.7% (active)
9,O=C(CCC(=O)N1C[C@H]2C[C@@H](C1)c1cccc(=O)n1C2)NCc1ccccc1C(F)(F)F,0.976%
10,Cc1nnc(NC(=O)c2cccn(Cc3cccc(F)c3)c2=O)s1,0.455%
11,COc1ccccc1CN1CCN(C(=O)Cc2ccccc2)CC1,0.485%
12,COC(=O)C1=C(c2cccc(OCc3ccccc3)c2)C[C@@H]2CC[C@H]1N2C(=O)NNCc1ccccc1,-0.13%
13,CCc1ccc(OCC(=O)N2CCN(CC(=O)Nc3ccccc3Cl)CC2)cc1,1.2%
14,Fc1ccc(N2CCN(Cc3ccc4c(c3)OCO4)CC2)cc1,6.76%
15,COC(=O)C1=C(c2ccc(F)cc2OCc2ccccc2)C[C@@H]2CC[C@H]1N2C(=O)NCc1ccc(OC)c(OC)c1,-0.652%
